Measurements published in publication PMC4336329 (PLoS ONE, 2015).
Among all 310,000 compounds or so, about 14,000 (4.5%) showed an effect of 50% or more. The effect is printed as a negative number. The list comes from a sample in which strong results are over-represented; it also holds similar structures and randomly drawn compounds.

Biological target: human ether-à-go-go-related gene (hERG) potassium channel (human, UniProt Q12809)
Test: primary screen, population patch clamp on CHO cells stably expressing hERG; higher = less effect of the substance
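Note: peak tail current of the secondary pulse compared with the same well before compound.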

Chain of human ether-à-go-go-related gene (hERG) potassium channel (Q12809 whole entry, looked up): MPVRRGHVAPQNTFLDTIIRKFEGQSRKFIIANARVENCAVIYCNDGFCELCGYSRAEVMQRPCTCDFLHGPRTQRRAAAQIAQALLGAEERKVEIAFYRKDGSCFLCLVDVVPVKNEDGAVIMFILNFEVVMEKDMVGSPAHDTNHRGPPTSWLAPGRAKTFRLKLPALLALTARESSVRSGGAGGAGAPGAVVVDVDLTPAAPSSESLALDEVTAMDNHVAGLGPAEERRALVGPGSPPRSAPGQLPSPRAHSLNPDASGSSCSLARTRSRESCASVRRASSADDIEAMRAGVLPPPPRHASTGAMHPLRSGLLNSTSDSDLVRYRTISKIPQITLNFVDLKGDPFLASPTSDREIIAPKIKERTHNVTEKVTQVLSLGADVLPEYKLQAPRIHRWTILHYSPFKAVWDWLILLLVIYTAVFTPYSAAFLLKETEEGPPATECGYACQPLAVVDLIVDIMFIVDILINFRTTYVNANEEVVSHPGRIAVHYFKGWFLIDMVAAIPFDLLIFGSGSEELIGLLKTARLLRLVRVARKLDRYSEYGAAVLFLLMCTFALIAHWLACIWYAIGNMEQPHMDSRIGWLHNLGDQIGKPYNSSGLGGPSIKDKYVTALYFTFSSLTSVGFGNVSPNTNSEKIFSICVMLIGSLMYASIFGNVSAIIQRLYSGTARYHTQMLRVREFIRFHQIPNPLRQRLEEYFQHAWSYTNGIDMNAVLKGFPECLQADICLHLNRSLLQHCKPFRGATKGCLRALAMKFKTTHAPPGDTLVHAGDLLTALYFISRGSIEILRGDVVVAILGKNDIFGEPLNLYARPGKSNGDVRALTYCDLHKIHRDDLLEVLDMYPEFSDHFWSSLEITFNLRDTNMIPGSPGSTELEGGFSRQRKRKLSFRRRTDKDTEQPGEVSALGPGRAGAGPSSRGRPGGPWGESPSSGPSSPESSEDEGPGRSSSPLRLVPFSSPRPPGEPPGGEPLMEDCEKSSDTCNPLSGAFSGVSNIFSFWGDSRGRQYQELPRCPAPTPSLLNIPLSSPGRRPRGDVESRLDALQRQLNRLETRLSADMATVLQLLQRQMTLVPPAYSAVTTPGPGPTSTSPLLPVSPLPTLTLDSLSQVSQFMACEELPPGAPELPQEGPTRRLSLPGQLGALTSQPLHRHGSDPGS

| Compound | hERG current change (%, negative = inhibition) at 10uM |
| --- | --- |
| CCOc1cc(C=O)cc(Br)c1OCC(=O)NCCc1ccccc1 | -81.7% |
| CCc1nnc(NC(=O)CSc2nnc(-c3cccnc3)n2CCc2ccccc2)s1 | -2.07% |
| COc1cc(C(=O)OC2C[C@H]3CC[C@@H](C2)N3C)ccc1O (stereo partly shown) | -7% |
| Oc1ccc(-c2nnc(Nc3ccccc3)c3ccccc23)cc1 | -58.9% |
| Cc1cc(=O)oc2c(C)c(OCC(=O)N3CCN(C(=O)C4COc5ccccc5O4)CC3)ccc12 (stereo not shown) | -50.4% |
| COc1ccccc1NC(=O)CSc1ccc2nnc(-c3cccnc3)n2n1 | -57% |
| CCOC(=O)C1CCN(CCC(=O)Nc2ccc(Br)c(C)c2)CC1 | -62.8% |
| CCn1c(SCc2ccc(C(=O)Nc3nccs3)cc2)nnc1-c1ccc(N)cc1 | -22.2% |
| O=C(COC(=O)c1cccc(Br)c1)Nc1cccc2c1C(=O)c1ccccc1C2=O | 4.56% |
| CSc1ncccc1C(=O)OCC(=O)c1ccc(S(=O)(=O)N2CCCCC2)cc1 | 23.5% |
| Cc1sc2nc(CSCC(=O)Nc3c(F)cccc3F)[nH]c(=O)c2c1C | 7.01% |
| Cc1cnc(NC(=O)CSc2ccccc2)s1 | 3.88% |
| Cc1ccccc1NC(=O)CCc1nnc2ccc(N3CCC4(CC3)OCCO4)nn12 | 8.74% |
| Cc1cc(NC(=O)C2CCCCC2)nc2c1c(=O)oc1ccccc12 | 3.61% |
| COc1ccc2ccc(O)c(CN3CCN(S(=O)(=O)c4cc([N+](=O)[O-])ccc4C)CC3)c2c1 | -4.29% |
| CCOC(=O)c1oc2ccccc2c1CN1CCCCC1.Cl | -55% |
| CC(=O)N1CCN=C1SCc1ccccc1 | 19.1% |
| CCCCCCC(=O)N/N=C/c1c(O)n(C2CC2)c(=S)[nH]c1=O | -4.67% |
| Cc1ccc(C(=O)N2CCN(c3cnn(C)c(=O)c3Cl)CC2)cc1 | -31.1% |
| COc1ccc(C(=O)N2CCN(c3ccc(C(C)=O)cc3F)CC2)cc1S(=O)(=O)NC1CC1 | -37.5% |
| CCC(CC)C(=O)N1N=C(c2ccc(NS(C)(=O)=O)cc2)CC1c1ccccc1 (stereo not shown) | -41.4% |
| C=CCN1CC(c2nc3ccccc3n2Cc2cccc3ccccc23)CC1=O (stereo not shown) | -24.2% |
| CC(=O)c1cc(CN2CCC(C(=O)Nc3cccc(-c4cscn4)c3)CC2)cs1 | -30.5% |

| Compound | hERG current change (%, negative = inhibition) at 10uM |
| --- | --- |
| O=C(N/N=C/c1ccco1)c1cc([N+](=O)[O-])cc([N+](=O)[O-])c1 | 6.85% |
| Cc1ccc(Cn2ccc(NC(=O)c3cc(CC(C)C)on3)n2)cc1 | -8.08% |
| Cc1cc(C(=O)CN2CCCC2)c(C)n1-c1ccc(Cl)cc1 | 7.43% |
| CN1C(=O)/C(=C2\SC(=S)N(C(CCC(=O)O)C(=O)O)C2=O)c2ccccc21 (stereo not shown) | 13% |
| OCCN1CCN(c2nnc(-c3ccccc3)c3ccccc23)CC1 | -23.5% |
| CCOCCOc1nc(C)cc(C)c1S(=O)(=O)c1ccccc1C | -4.15% |
| CC(C)CN1CCN(CCCc2ccccc2)C(CCO)C1 (stereo not shown) | -35.5% |
| COC(=O)c1ccc(/C=C/C(=O)OCC(=O)Nc2ncc(Cl)cc2Cl)cc1 | -19.9% |
| CCN1CCC(CNCc2cn(-c3ccc(OC)cc3)nc2-c2ccccc2Cl)C1 (stereo not shown) | -9.43% |
| Cc1onc(-c2cccc(Cl)c2Cl)c1C(=O)O/N=C(\N)c1ccc([N+](=O)[O-])o1 | -65% |
| C/C=C(\C)c1nnc(NC(=O)OCC)s1 | 8.46% |
| COCCCn1c(SCC(=O)Nc2ccccc2)nnc1-c1ccncc1 | -6.82% |
| Cc1ccc(OCC(=O)N(Cc2nnc(-c3ccccc3Cl)o2)C2CC2)cc1C | -44.1% |
| CCCCOc1ccc(N2CC(C(=O)NCc3ccco3)CC2=O)cc1 (stereo not shown) | -14.5% |
| Cc1cccc(/C=N/N2CCN(c3ccccc3)CC2)c1 | -4.38% |
| COc1cc(OC)cc(C(=O)OCC(=O)NCCCc2ccccc2)c1 | 12.2% |
| NC(=O)CSc1nnc(-c2ccco2)n1-c1ccccc1 | 16.1% |
| C#CCOc1ccc(/C=C2/C(=O)N(c3cccc(C(=O)O)c3)N=C2C)cc1OC | -2.13% |
| CN1CCC(N(C)C(=O)c2sc3cc(F)ccc3c2Cl)CC1 | -47.9% |
| CCN1CCN(CCCN(Cc2cccs2)C(=S)Nc2ccccc2C)CC1 | -54.4% |
| CC(C)NC(=O)c1ccc(CN2CCC(Cc3ccccc3)CC2)cc1 | -37.2% |
| CCN(CC)CCn1c(C)nc2ccccc21.Cl | -9.07% |
| COc1ccccc1OCC(O)CN1CCN(C(=O)c2ccccc2)CC1.Cl (stereo not shown) | 1.39% |

| Compound | hERG current change (%, negative = inhibition) at 10uM |
| --- | --- |
| COc1ccc(-c2csc(NCCc3nc4cc(Cl)c(N5CCCCC5)cc4n3CCOCCO)n2)cc1 | -10.4% |
| Cc1ccc(Cn2ccc(NC(=O)c3cc(-c4ccc(Cl)cc4)on3)n2)cc1 | 17.3% |
| CC(=O)N1CCC(=O)N(C(C)C)c2ccccc21 | 3.9% |
| O=C(COc1ccc2ccccc2c1)NNC(=O)c1ccc([N+](=O)[O-])cc1 | -1.08% |
| COc1ccc(/C=C/C(=O)OCC(=O)NCc2ccco2)cc1OC | -72% |
| Cn1c(NC(=O)C(C)(C)Oc2ccc(Cl)cc2)cc(=O)n(C)c1=O | -15% |
| O=C(Nc1ccccc1)C1CC(=O)N(Cc2ccccc2)C1 (stereo not shown) | 2.14% |
| Cc1[nH]nc(N2CCCCC2)c1[N+](=O)[O-] | -6.37% |
| CCn1cc(CN2CCCC(C(=O)Nc3ccc(-c4cscn4)cc3)C2)c(C)n1 (stereo not shown) | -8.71% |
| CCC(C)(C)NC(=O)CN(Cc1cccs1)C(=O)CCC(=O)Nc1nccs1 | -36.6% |
| CCn1c(SCc2ccc(C#N)cc2)nnc1-c1cccc(Cl)c1 | -73.6% |
| Cc1ccc(CN(C)CCc2ccccn2)cc1 | -41.1% |
| CCOC(=O)N1CCN(c2c(N3CC=C(c4ccccc4)CC3)c(=O)c2=O)CC1 | -51.9% |
| Cn1c(N)c(C(=O)COC(=O)COc2ccccc2C#N)c(=O)n(C)c1=O | -23.2% |
| COC(=O)c1ccccc1NC(=O)c1ccc(Cn2cc(Cl)cn2)o1 | 4.21% |
| O=C(CN1C2CCCC1CC(NC(=O)C1CCCCC1)C2)Nc1ccccc1 (stereo not shown) | -27% |
| CCn1c(=N)n(CC(O)COc2ccc(C)cc2)c2ccccc21.Cl (stereo not shown) | -70% |
| CC(C)CNc1nnnc2c1sc1nc(N3CCOCC3)c3c(c12)CC(C)(C)SC3 | -20.8% |
| COc1ccc(-c2cn(CCO)c(-c3ccc(Cl)nc3)n2)cc1 | -9.71% |
| O=C(c1ccco1)N1CCN(CC(O)COc2ccc(Br)cc2)CC1 (stereo not shown) | -72.6% |
| O=C(CCSCCc1ccccn1)Nc1c(F)c(F)c(F)c(F)c1F | -23.3% |
| CC1CCc2c(sc(NC(=O)C(=O)NCc3ccco3)c2C#N)C1 (stereo not shown) | -66.3% |
| O=C(NCC1CCCO1)C1CCN(C(=O)c2ccc(Cl)cc2)CC1 (stereo not shown) | -1.73% |

| Compound | hERG current change (%, negative = inhibition) at 10uM |
| --- | --- |
| OCCCNc1nc(-c2ccc(Cl)cc2)nnc1-c1ccc(Br)cc1 | -61.5% |
| CC(C)Cn1c(N)c(C(=O)CSc2nnnn2C)c(=O)n(C)c1=O | 4.91% |
| CCc1nnc(NC(=O)CN2CCN(Cc3cccc(Cl)c3)CC2)s1 | -8.15% |
| Cl.O=C1[C@H]2CCCC[C@H]2C(=O)N1CCCCN1CCN(c2nsc3ccccc23)CC1 | -74.3% |
| Cc1cc(NC(=O)C2CCCN(S(=O)(=O)c3c(C)noc3C)C2)no1 (stereo not shown) | -0.534% |
| CCN1C(=O)C(O)(CC(=O)/C=C/C=C/c2ccccc2)c2ccccc21 (stereo not shown) | -0.629% |
| O=C(Nc1ccc(Cl)cn1)c1ccc(-c2ccc(Cl)c(Cl)c2)o1 | 10.1% |
| COc1cccc(CN2CCN(CC(=O)NCCc3ccccc3)CC2)c1 | -11.8% |
| Cc1ccc(S(=O)(=O)n2[nH]c(=O)c(CCO)c2C)cc1 | 8.83% |
| COc1ccc(/C=N/NC(=O)c2ccc(NC(=O)c3ccccc3Br)cc2)cc1 | 6.43% |
| Cc1ccc(OCC(O)CN2CCN(Cc3ccc4c(c3)OCO4)CC2)c(C)c1.Cl (stereo not shown) | -57.1% |
| O=c1c2ccccc2nc2n1C(CSc1ccccc1)CS2 (stereo not shown) | -19.6% |
| CC1CCCCN1CCCNC(=O)c1nn(C)c2c1CSc1ccccc1-2 (stereo not shown) | -67.1% |
| CCOC(=O)C1CCCN(c2c(N3CCOCC3)c(=O)c2=O)C1 (stereo not shown) | -0.407% |
| Cc1ccc(OCC(=O)N2CCCCCCC2)cc1 | 7.87% |
| Cc1onc(-c2c(Cl)cccc2Cl)c1C(=O)Nc1nc(C(C)(C)C)cs1 | -26.4% |
| COc1cc(C(=O)NCC(=O)N/N=C/c2c(C)[nH]c3ccccc23)cc(OC)c1OC | 15.7% |
| O=[N+]([O-])c1ccc(NCc2ccc(Cl)cc2)nc1 | 0.977% |
| CN(CC(=O)N1CCc2ccccc21)S(=O)(=O)c1ccc(Cl)cc1 | -51.2% |
| COc1ccc(NC(=O)CN2CCN(c3c(C)cccc3C)CC2)cc1 | -24.4% |
| Cc1cccn2c(=O)nc(SCC(=O)N3CCOCC3)nc12 | 9.72% |
| O=C(c1ccco1)N1CCN(c2ccc([N+](=O)[O-])cc2F)CC1 | -64.9% |
